Drawing on PubChem BioAssay (EPA / NIEHS), this text covers outcome and AC50 for 27 compounds.

The source made the active and inactive calls. Rule for the calls: active = hit-call score of the fitted dose curve at least 0.9, where 1 is the maximum; inactive = score below 0.9.

Sequence of Fatty acid synthase (Homo sapiens) (P49327 whole entry, looked up): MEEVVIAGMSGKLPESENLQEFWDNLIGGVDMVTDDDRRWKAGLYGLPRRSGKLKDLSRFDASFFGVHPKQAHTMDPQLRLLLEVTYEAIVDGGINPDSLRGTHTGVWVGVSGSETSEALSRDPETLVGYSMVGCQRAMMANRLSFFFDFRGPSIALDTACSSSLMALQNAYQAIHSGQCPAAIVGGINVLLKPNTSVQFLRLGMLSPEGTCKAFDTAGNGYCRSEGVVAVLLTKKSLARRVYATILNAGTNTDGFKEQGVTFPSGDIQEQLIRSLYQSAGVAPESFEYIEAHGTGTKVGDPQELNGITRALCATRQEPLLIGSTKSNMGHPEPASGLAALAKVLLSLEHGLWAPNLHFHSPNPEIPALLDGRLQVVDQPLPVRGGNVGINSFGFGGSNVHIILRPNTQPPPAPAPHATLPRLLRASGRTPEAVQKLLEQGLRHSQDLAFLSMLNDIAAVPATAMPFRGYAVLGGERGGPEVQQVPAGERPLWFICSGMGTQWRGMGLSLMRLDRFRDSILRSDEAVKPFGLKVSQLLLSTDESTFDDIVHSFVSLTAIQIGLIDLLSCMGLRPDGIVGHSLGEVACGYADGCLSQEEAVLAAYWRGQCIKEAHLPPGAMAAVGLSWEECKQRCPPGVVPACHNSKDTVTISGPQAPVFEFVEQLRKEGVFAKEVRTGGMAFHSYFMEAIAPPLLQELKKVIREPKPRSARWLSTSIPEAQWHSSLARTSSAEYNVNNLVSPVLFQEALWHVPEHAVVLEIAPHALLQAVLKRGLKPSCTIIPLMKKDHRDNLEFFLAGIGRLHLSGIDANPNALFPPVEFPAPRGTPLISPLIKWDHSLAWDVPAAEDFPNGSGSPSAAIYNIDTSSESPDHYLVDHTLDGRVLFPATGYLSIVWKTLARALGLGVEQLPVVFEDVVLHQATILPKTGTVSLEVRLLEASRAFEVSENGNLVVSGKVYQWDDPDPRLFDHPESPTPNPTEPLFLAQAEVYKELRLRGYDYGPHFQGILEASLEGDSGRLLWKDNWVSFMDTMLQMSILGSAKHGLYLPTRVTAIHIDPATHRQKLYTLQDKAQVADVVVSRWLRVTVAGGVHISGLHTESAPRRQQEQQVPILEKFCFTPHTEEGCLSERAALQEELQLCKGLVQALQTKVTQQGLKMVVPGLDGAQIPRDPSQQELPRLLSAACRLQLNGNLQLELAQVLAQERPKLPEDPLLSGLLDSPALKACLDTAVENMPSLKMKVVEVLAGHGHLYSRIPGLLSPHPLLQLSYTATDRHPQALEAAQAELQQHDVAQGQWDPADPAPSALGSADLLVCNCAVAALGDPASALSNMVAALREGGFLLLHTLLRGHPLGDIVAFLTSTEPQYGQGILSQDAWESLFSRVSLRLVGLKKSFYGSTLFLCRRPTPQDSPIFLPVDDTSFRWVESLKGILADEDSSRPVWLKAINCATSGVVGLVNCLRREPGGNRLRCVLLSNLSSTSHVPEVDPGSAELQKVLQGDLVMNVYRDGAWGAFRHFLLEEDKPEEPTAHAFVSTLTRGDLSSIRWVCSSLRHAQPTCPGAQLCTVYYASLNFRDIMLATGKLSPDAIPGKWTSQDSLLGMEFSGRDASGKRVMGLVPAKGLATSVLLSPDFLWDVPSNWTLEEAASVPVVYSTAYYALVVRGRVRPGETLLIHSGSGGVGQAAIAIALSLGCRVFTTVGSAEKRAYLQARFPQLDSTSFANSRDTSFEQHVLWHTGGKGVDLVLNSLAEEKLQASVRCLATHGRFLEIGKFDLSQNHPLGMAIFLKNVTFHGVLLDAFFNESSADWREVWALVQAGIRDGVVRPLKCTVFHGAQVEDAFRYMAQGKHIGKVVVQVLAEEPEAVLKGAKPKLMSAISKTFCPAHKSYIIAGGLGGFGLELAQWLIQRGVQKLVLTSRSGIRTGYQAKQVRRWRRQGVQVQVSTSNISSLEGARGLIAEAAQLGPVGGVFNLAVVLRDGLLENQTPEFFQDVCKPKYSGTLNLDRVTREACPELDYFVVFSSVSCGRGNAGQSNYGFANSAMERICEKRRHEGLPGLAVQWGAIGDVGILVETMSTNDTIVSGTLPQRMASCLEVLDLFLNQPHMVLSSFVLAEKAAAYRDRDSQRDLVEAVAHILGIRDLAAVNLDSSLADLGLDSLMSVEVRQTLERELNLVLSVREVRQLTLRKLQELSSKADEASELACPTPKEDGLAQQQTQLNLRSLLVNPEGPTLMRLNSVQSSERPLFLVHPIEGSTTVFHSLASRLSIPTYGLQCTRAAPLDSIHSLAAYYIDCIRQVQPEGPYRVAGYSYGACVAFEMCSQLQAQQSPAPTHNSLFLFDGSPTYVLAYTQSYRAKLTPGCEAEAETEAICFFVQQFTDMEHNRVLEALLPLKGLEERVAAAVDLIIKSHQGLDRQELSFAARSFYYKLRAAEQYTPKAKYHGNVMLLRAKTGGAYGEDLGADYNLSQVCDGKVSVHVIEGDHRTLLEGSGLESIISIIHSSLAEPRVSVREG

Read-out in the first assay: Tumor necrosis factor receptor superfamily member 6 (Homo sapiens) (UniProt P25445)
The experiment in a line: LTEA_HepaRG_FAS: Life Technologies and Expression Analysis (LTEA) Assay for Fas cell surface death receptor (FAS) using HepaRG (AID 2283447). To be noted: mRNA level, 48 h; actives raise or lower the signal. An outline of the steps:
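FAS transcript level was measured by TaqMan qRT-PCR against three housekeeping genes after 48 h chemical exposure. Cells were HepaRG, 0.5% DMSO vehicle, with a top concentration of 100 uM and half-log dilutions over eight points, in duplicate.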
Take `CCCCC(CC)COC(=O)c1ccccc1C(=O)O` (centres undefined): the call was inactive.

As for `CCSC(=O)N(CC(C)C)CC(C)C`, the outcome was inactive.

With `CCC(C)OC(=O)N1CCCCC1CCO` (centres undefined), the call was inactive.

For `OB(O)O`, the compound was classed as inactive.

Regarding `CC(C)CCCCCCc1ccc(O)cc1`, the result was inactive.

Consider `COC(=O)CSc1cc(N=c2sc(=O)n3n2CCCC3)c(F)cc1Cl`, for which the outcome was inactive.

For the compound `CCCN(CCC)c1c([N+](=O)[O-])cc(C(F)(F)F)c(N)c1[N+](=O)[O-]`, the compound was classed as inactive.

Read-out in a further assay: Fatty acid synthase (Homo sapiens) (UniProt P49327)
Kind of assay: LTEA_HepaRG_FASN: Life Technologies and Expression Analysis (LTEA) Assay for Fatty Acid Synthase (FASN) using HepaRG (AID 2283448).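 For AC50: differentiated human HepaRG liver cells in serum-free induction medium.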 To be noted: mRNA level, 48 h; actives raise or lower the signal. The method, boiled down: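 Cells were plated, cultured 48 h, switched to serum-free induction medium, then dosed in duplicate (max 100 uM, half-log dilutions, 0.5% DMSO) for 48 h. RNA was then isolated and FASN quantified by qRT-PCR.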
Consider `CCCOC(=O)NCCCN(C)C`, for which the compound was classed as inactive.

For the compound `CCN(CC)C(=O)c1cccc(C)c1`, the outcome was inactive.

Regarding `CCCCOC(=O)C(C)Oc1ccc(Oc2ccc(C(F)(F)F)cn2)cc1` (centres undefined), the outcome was inactive.

For the compound `CCOC(=O)COc1cc(-n2ncc(C(F)(F)F)c(C)c2=O)c(F)cc1Cl`, the result was inactive.

Turning to `CCCOC(=O)c1ccc(C(=O)OCCC)nc1`, the result was inactive.

As for `CCCCCCC(C)OC(=O)COc1nc(F)c(Cl)c(N)c1Cl` (centres undefined), the outcome was inactive.

Turning to `CCOC(=O)C(C)Oc1ccc(Oc2nc3ccc(Cl)cc3o2)cc1` (centres undefined), the outcome was inactive.

On to `COc1c(Cl)ccc(Cl)c1C(=O)O`, for which the compound was called inactive.

With `CCCCC(CC)COC(=O)c1ccccc1C(=O)O` (centres undefined), the result was inactive.

In the case of `CCSC(=O)N(CC(C)C)CC(C)C`, the outcome was inactive.

Regarding `CCC(C)OC(=O)N1CCCCC1CCO` (centres undefined), the result was inactive.

With `OB(O)O`, the outcome was inactive.

As to `CC(C)CCCCCCc1ccc(O)cc1`, the result was inactive.

In the case of `N#CSCSc1nc2ccccc2s1`, the AC50 was 68.3 µM (active).

On to `C[C@]12CC[C@@H]3c4ccc(O)cc4C[C@@H](CCCCCCCCCS(=O)CCCC(F)(F)C(F)(F)F)[C@H]3[C@@H]1CC[C@@H]2O` (some centres undefined), for which the call was inactive.

As to `O=C(O)c1ccccc1`, the result was inactive.

Turning to `N[C@@H](Cc1cc(I)c(Oc2ccc(O)c(I)c2)c(I)c1)C(=O)O`, the compound was called inactive.

For the compound `O=C(O)C1(C(=O)Nc2ccc(Cl)cc2Cl)CC1`, the AC50 is 69.8 µM (active).

Turning to `COC(=O)CSc1cc(N=c2sc(=O)n3n2CCCC3)c(F)cc1Cl`, the compound was classed as inactive.

`O=C(c1ccc(O)cc1O)c1ccc(O)cc1O`: the result was inactive.

`CCOC(=O)NCCOc1ccc(Oc2ccccc2)cc1`: the AC50 is 50 µM (active).

Take `COC(=O)c1ccccc1C(=O)O`: the outcome was inactive.

As for `COC(=O)c1ccc(I)cc1S(=O)(=O)NC(=O)Nc1nc(C)nc(OC)n1`, the call was inactive.

Regarding `Cc1nn(C)c(Oc2ccccc2)c1C=NOCc1ccc(C(=O)OC(C)(C)C)cc1`, the compound was called inactive.

For the compound `COCCO`, the result was inactive.

Regarding `CCCN(CCC)c1c([N+](=O)[O-])cc(C(F)(F)F)c(N)c1[N+](=O)[O-]`, the AC50 was 50 µM (active).

As to `O=C(c1ccccc1)C1CCCCC1`, the outcome was inactive.

What is called AC50 is the midpoint of the concentration-response curve, whichever way the signal moves.
